Data reported in PubChem BioAssay AID1159580 (chemical genetic matrix, 2015).
Screen size: about 5,500 compounds; about 2,000 (36%) were called active. Inconclusive results (about 18%) are left out. No stated cut-off is given here; in the data, active means normalized growth mostly below about 0.91 (no sharp cut-off); inconclusive means no clear call, values can overlap the other calls; inactive means mostly above about 0.92. The list shows a part of the results.

Assay: chemical genetic growth profiling, strain panel (AID 1159580);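 further: tested at 20 µM; growth read once vehicle control cultures reached saturation at 30 °C; 1 = growth at the plate median or of vehicle wells; lower values mean less growth of the strain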
Conditions: growth OD

Measured: normalized growth

COc1cc(C)c2c(=O)c3c(O)cc(O)cc3oc2c1
active: S. cerevisiae deletion strains, locus YDL192W, strain arf1, hits give low values 0.891 | S. cerevisiae deletion strains, locus YDR318W, strain mcm21, hits give low values 0.906 | S. cerevisiae deletion strains, locus YDR502C, strain sam2, hits give low values 0.92 | S. cerevisiae deletion strains, locus YGL086W, strain mad1, hits give low values 0.904 | S. cerevisiae deletion strains, locus YGR252W, strain gcn5, hits give low values 0.764 | S. cerevisiae deletion strains, locus YHR079C, strain IRE1 (second series), hits give low values 0.925 | S. cerevisiae deletion strains, locus YHR200W, strain rpn10, hits give low values 0.904 | S. cerevisiae deletion strains, locus YKR001C, strain vps1, hits give low values 0.871 | S. cerevisiae deletion strains, locus YLR418C, strain cdc73, hits give low values 0.815 | S. cerevisiae deletion strains, locus YML032C, strain rad52, hits give low values 0.829 | S. cerevisiae deletion strains, locus YMR223W, strain ubp8, hits give low values 0.884 | S. cerevisiae deletion strains, locus YNL233W, strain BNI4, hits give low values 0.86 | S. cerevisiae deletion strains, locus YNL250W, strain rad50, hits give low values 0.889 | S. cerevisiae deletion strains, locus YNL307C, strain MCK1, hits give low values 0.868 | S. cerevisiae deletion strains, locus YOL147C, strain pex11, hits give low values 0.923 | S. cerevisiae deletion strains, locus YPR163C, strain tif3, hits give low values 0.896 | S. cerevisiae deletion strains, locus YPR167C, strain met16, hits give low values 0.883
inactive: S. cerevisiae deletion strains, locus YBR021W, strain FUR4, hits give low values 0.936 | S. cerevisiae deletion strains, locus YBR229C, strain ROT2, hits give low values 0.975 | S. cerevisiae deletion strains, locus YCL029C, strain bik1, hits give low values 0.95 | S. cerevisiae deletion strains, locus YDL035C, strain GPR1, hits give low values 0.994 | S. cerevisiae deletion strains, locus YDL074C, strain BRE1, hits give low values 0.95 | S. cerevisiae deletion strains, locus YDL101C, strain DUN1, hits give low values 0.974 | S. cerevisiae deletion strains, locus YDL185W, strain tfp1, hits give low values 0.955 | S. cerevisiae deletion strains, locus YDR101C, strain arx1, hits give low values 0.943 | S. cerevisiae deletion strains, locus YDR162C, strain NBP2, hits give low values 0.967 | S. cerevisiae deletion strains, locus YDR388W, hits give low values 0.941 | S. cerevisiae deletion strains, locus YEL061C, strain CIN8, hits give low values 1.02 | S. cerevisiae deletion strains, locus YER110C, hits give low values 0.948 | S. cerevisiae deletion strains, locus YER167W, strain BCK2, hits give low values 0.983 | S. cerevisiae deletion strains, locus YGL078C, strain dbp3, hits give low values 0.946 | S. cerevisiae deletion strains, locus YGL248W, strain PDE1, hits give low values 0.934 | S. cerevisiae deletion strains, locus YGR135W, strain pre9, hits give low values 0.93 | S. cerevisiae deletion strains, locus YHR094C, strain hxt1, hits give low values 0.961 | S. cerevisiae deletion strains, locus YHR129C, strain ARP1, hits give low values 0.995 | S. cerevisiae deletion strains, locus YIL066C, strain RNR3, hits give low values 0.986 | S. cerevisiae deletion strains, locus YIL073C, strain SPO22, hits give low values 0.923 | S. cerevisiae deletion strains, locus YIL125W, strain kgd1, hits give low values 0.957 | S. cerevisiae deletion strains, locus YIR030C, strain dcg1, hits give low values 0.953 | S. cerevisiae deletion strains, locus YJL095W, strain BCK1, hits give low values 0.829 | S. cerevisiae deletion strains, locus YJL134W, strain LCB3, hits give low values 0.981 | S. cerevisiae deletion strains, locus YJL168C, strain set2, hits give low values 0.975 | S. cerevisiae deletion strains, locus YJL187C, strain SWE1 (second series), hits give low values 0.953 | S. cerevisiae deletion strains, locus YJR043C, strain POL32, hits give low values 0.979 | S. cerevisiae deletion strains, locus YKL009W, strain mrt4, hits give low values 0.911 | S. cerevisiae deletion strains, locus YKL068W, hits give low values 0.971 | S. cerevisiae deletion strains, locus YKL085W, strain MDH1 (second series), hits give low values 0.952 | S. cerevisiae deletion strains, locus YKL085W, strain MDH1, hits give low values 0.952 | S. cerevisiae deletion strains, locus YKL190W, strain CNB1, hits give low values 1 | S. cerevisiae deletion strains, locus YLR039C, strain RIC1, hits give low values 0.865 | S. cerevisiae deletion strains, locus YLR058C, strain SHM2, hits give low values 0.941 | S. cerevisiae deletion strains, locus YLR102C, strain apc9, hits give low values 0.969 | S. cerevisiae deletion strains, locus YLR262C, strain YPT6, hits give low values 0.846 | S. cerevisiae deletion strains, locus YLR268W, strain sec22, hits give low values 0.941 | S. cerevisiae deletion strains, locus YLR330W, strain CHS5, hits give low values 0.973 | S. cerevisiae deletion strains, locus YLR371W, strain rom2, hits give low values 0.936 | S. cerevisiae deletion strains, locus YML016C, strain PPZ1, hits give low values 0.974 | S. cerevisiae deletion strains, locus YML124C, strain tub3, hits give low values 0.967 | S. cerevisiae deletion strains, locus YMR078C, strain ctf18, hits give low values 0.954 | S. cerevisiae deletion strains, locus YMR263W, strain SAP30, hits give low values 0.979 | S. cerevisiae deletion strains, locus YMR307W, strain GAS1, hits give low values 0.752 | S. cerevisiae deletion strains, locus YNL067W, strain RPL9B, hits give low values 0.992 | S. cerevisiae deletion strains, locus YNL128W, strain TEP1, hits give low values 0.985 | S. cerevisiae deletion strains, locus YNL153C, strain GIM3, hits give low values 0.989 | S. cerevisiae deletion strains, locus YNL271C, strain bni1, hits give low values 0.953 | S. cerevisiae deletion strains, locus YNL298W, strain CLA4, hits give low values 0.962 | S. cerevisiae deletion strains, locus YNR052C, strain pop2, hits give low values 0.933 | S. cerevisiae deletion strains, locus YOL012C, strain htz1 0.866 | S. cerevisiae deletion strains, locus YOR061W, strain CKA2, hits give low values 0.982 | S. cerevisiae deletion strains, locus YOR069W, strain VPS5, hits give low values 0.997 | S. cerevisiae deletion strains, locus YOR136W, strain idh2, hits give low values 0.925 | S. cerevisiae deletion strains, locus YOR144C, strain elg1, hits give low values 0.954 | S. cerevisiae deletion strains, locus YOR184W, strain ser1, hits give low values 0.918 | S. cerevisiae deletion strains, locus YOR316C, strain cot1, hits give low values 0.96 | S. cerevisiae deletion strains, locus YPR119W, strain clb2, hits give low values 0.956 | S. cerevisiae deletion strains, locus YPR141C, strain kar3, hits give low values 0.958 | S. cerevisiae deletion strains, strain wtn01, hits give low values 0.919 | S. cerevisiae strains, strain wild type, hits give low values 0.932
